# High-throughput results (PubChem BioAssay)
# RE007 growth inh: less growth of the S. pombe RE007 Vpr strain; S. pombe RE007 Vpr strain, BacTiter-Glo ATP luminescence, 24 h; Potency, µM (series often up to 92.2 µM), usual class: inhibitors; 360,000 tested, 0.21% active; active = well fitted falling curve with a large enough effect; inconclusive = small, poorly fitted or top-dose-only effect; inactive = no such curve, though single readings can be large or run the other way; also: nearly all actives have a fitted effect of over 50% in size
#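 Fission yeast RE007 carrying one integrated HIV-1 vpr copy, seeded at OD 0.01 in PMG+AL medium with 23 nL pinned compound. Grown 24 h at 30 degrees; viability read by BacTiter-Glo luminescence after 5 min.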
# AMA1-RON2 inh: AMA1-RON2 (P. falciparum) interaction inhibition; 360,000 tested, 0.2% active; Potency, µM (titrated, usually from 58.2 µM), hits mostly inhibitors; AlphaScreen AMA1-biotinylated RON2 peptide binding; also: nearly all actives have a fitted effect of over 45% in size
#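 AMA1 (3D7) with his tag at 25 nM final met compounds first, then biotinylated RON2 peptide at 25 nM; detection used donor plus acceptor beads, 10 µg/mL apiece, read by AlphaScreen after 30 min at room temperature.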
# NS1 inh: inhibitors of influenza NS1 protein function; Potency, µM (doses to about 46.1 µM); AID 2326; 270,000 tested, 0.4% active; calls by dose curve; also: actives are rising curves; nearly all actives have a fitted effect of over 50% in size
#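 A cell-based growth assay was used: compounds that relieve NS1-induced slow growth of budding yeast raise OD600. Assay medium was yeast nitrogen base with ammonium sulphate and -URA supplement, pH 6.0, with 2% galactose.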
# Tb PYK inh: blocks Trypanosoma brucei pyruvate kinase; Q57TT1; TbPYK enzyme, Kinase-Glo Plus ATP luminescence, 45 min; Potency, µM (doses to about 76.8 µM), usual class: inhibitors; 410,000 tested, 0.12% active; also: nearly all actives have a fitted effect of over 50% in size
#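 Readout: single end-point luminescence (Kinase-Glo Plus, 10 min). Reaction conditions were TbPYK/substrate plus 130 uM ADP, 45 min at RT, pH 7.2 TEA buffer. No-enzyme wells served as controls, and data were normalized before concentration-response fitting.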
# LmPK inh: LmPK (Leishmania mexicana) enzyme inhibition | purified LmPK, Kinase-Glo ATP luminescence, 1 h | Potency, µM (top dose mostly 57.5 µM), usual class: inhibitors | 290,000 tested, 0.37% active
# Target sequence (Q27686 whole entry, looked up): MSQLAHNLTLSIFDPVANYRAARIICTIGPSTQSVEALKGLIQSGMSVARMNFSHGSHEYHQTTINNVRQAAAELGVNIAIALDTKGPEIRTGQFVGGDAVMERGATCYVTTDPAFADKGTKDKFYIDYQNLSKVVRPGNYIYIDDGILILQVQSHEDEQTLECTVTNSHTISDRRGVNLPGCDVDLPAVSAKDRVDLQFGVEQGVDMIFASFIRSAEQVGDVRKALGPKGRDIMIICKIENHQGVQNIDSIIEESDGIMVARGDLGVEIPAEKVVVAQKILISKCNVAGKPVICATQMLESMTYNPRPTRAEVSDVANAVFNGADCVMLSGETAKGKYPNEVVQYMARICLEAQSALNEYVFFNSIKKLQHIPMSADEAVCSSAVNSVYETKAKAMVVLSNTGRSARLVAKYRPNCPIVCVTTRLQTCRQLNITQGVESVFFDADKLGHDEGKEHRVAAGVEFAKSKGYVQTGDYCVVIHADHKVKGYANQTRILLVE
#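 Pyruvate kinase activity monitored as ATP production (luciferase luminescence). Conditions: 0.1 nM enzyme, 0.5 mM PEP, 0.1 mM ADP, 1 h, RT; normalized against uninhibited and no-enzyme wells.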
# Flu NS1 inh: validation of influenza NS1 protein function inhibitors. shares compounds with NS1 inh. influenza NS1 function cell assay, 15-point titration. activity change, negative = inhibition, % at 32.9 µM. 1,400 tested, under 10 active; calls by dose curve
# Flu PR8 replic: reduces influenza A/PR/8/34 replication in MDCK cells; shares compounds with NS1 inh; MDCK infected influenza A/PR/8/34, virus titer TCID50; stronger effect = lower value; virus titer (log TCID50), log10 TCID50 at 5 µM; 95 tested, 30% active; AID 504647; call rule not given here
# A number is an active result; . = inactive; ? = inconclusive; / = no result given; ! = not confirmed by another sample; [ ] = dose if it differs, or a comment. An excerpt weighted towards active compounds, which were near 0.92% of everything screened. Unless noted, calls follow the shape of the dose curve; as a rule, active = well fitted curve in the direction sought with a large enough effect; inconclusive = small, poorly fitted or top-dose-only effect, or another doubt; inactive = no such curve, though single readings can be large; an effect the other way counts as inactive or inconclusive.
SMILES,RE007 growth inh,AMA1-RON2 inh,NS1 inh,Tb PYK inh,LmPK inh,Flu NS1 inh,others
O=C(Nc1nc(-c2ccco2)c(-c2ccco2)s1)C1CC(=O)N(c2ccc3c(c2)OCCO3)C1 (stereo unspecified),.,10µM,10µM,?,.,.,
O=C(c1ccccc1)[C@H](Nc1ccc2ccccc2c1)c1ccccc1,/,/,.,/,/,/,
COC(=O)c1ccccc1NC(=O)c1ncoc1-c1ccco1,/,/,/,.,/,/,
CO[C@@H]([CH2][Hg])CN1C(=O)c2ccccc2S1(=O)=O.Cn1c(=O)c2nc[nH]c2n(C)c1=O,/,/,.,/,/,/,
COc1ccc(C(=O)N/C(=C\c2ccccc2)C(=O)Nc2cccc(C(=O)O)c2)cc1,.,.,10µM,.,.,.,
CC(=NNc1nc2ccccc2s1)c1ncccn1,?,?,/,.,/,/,
Cc1cc(C)c(OCCN2C(=O)NC(C)(C)C2=O)c(Cl)c1,.[3.69 µM],.,?,/,.,.,
COc1ccc(C(=O)Nc2c(N)nc(SCC(=O)Nc3ccc(NC(C)=O)cc3)[nH]c2=O)cc1OC,.,.,22µM,.,.,.,
CC(=O)SCC(CC(=O)c1ccc(C)cc1)C(=O)O (stereo unspecified),/,/,/,.,/,/,
O=C(/C=C/c1ccc2c(c1)OCO2)c1ccc(O)cc1O,.,.,/,.,/,/,
CCOc1ccc(/C(O)=C2/C(=O)C(=O)N(c3ncccn3)C2c2ccccc2)cc1 (stereo unspecified),.,.,2µM,.,.,.,
Cc1ccc(C(=O)Nc2ccc(N3CCCCC3)cc2)cc1,/,/,/,.,/,/,
NC(N)=NCCCC(N)C(=O)O (stereo unspecified),/,/,/,.,/,/,
COc1ccc(/C=C\C(=O)NCc2ccc3c(c2)cc(C)n3C)cc1OC,.,?,11µM,.,.,.,Flu PR8 replic=.
CCOC(=O)CSc1nc2ccccc2c(=O)n1CCN1CCOCC1,.,.,.,.,.,/,
Cc1cc2cc(CNC(=O)c3ccc(S(=O)(=O)N4CCCC4)cc3)ccc2n1C,.,.,10µM,.,.,.,
Cc1ccc(NC(=O)CN2C(=O)CCc3ccccc32)cc1C,/,/,/,.,/,/,
Cc1cc[c]([Sb]2[O]C([C@H](O)[C@H](O)C(=O)O)[C@@H](CO)[O]2)cc1 (stereo partly specified),/,/,.,/,/,/,
Cc1cc2c(n1-c1ccc(C(=O)NCC(C)c3ccccc3)cc1)CCCC2 (stereo unspecified),/,/,/,.,/,/,
C/C=C\C=C/C(=O)Nc1cccc(C2=NOC3(C2)C[C@@H](C(N)=O)N(C(=O)c2ccccc2)C3)c1 (stereo partly specified),/,/,1µM,/,.,.,
CC(=O)Nc1ccc2sn(-c3ccccc3)c(=O)c2c1,.,.,/,?,/,/,
COc1ccc(C(=O)CCN2CCN(c3ccccc3OC)CC2)cc1,?,.,/,.,.,/,
O=C(CCc1ccc(O)cc1)c1c(O)cc(O)cc1O,.,.,12.6µM!,.,.,.,
O=C1C2CCCN2C(c2ccc(F)cc2)N1c1ccc(Cl)cc1 (stereo unspecified),.,.,4µM,.,.,.,
COc1ccccc1-c1nnc(SC/C(O)=C(\C#N)c2nc3ccccc3[nH]2)n1C1CCCCC1,.,.,?,.,.,/,
SMILES,RE007 growth inh,AMA1-RON2 inh,NS1 inh,Tb PYK inh,LmPK inh,Flu NS1 inh,others
Cc1cc2cc(CNC(=S)Nc3ccc(OC(F)(F)F)cc3)ccc2[nH]1,.,.,?,.,.,.,
C=CCOc1ccc(Br)cc1/C=N/O,.,.,.,.,.,/,
COC(CNC(=O)c1ccc(Cn2c(=S)[nH]c3cc4c(cc3c2=O)OCO4)cc1)OC,.,.,6.3µM,?,?,.,
Cc1cc(=O)[nH]c(N/N=C/c2c(O)n(-c3ccccc3)c(=O)c3ccccc23)n1,/,.,10µM,.,.,.,
Nc1nc(SCc2ccc([N+](=O)[O-])cc2)c2ncn([C@@H]3O[C@H](CO)[C@H](O)[C@H]3O)c2n1,/,/,.,/,/,/,
COc1ccc(C(=O)CSc2nnc(-c3ccccn3)n2Cc2ccco2)cc1,.,.,?,.,.,.,
